# Measurements reported in the supplement of paper PMC13380429.
# Values without a mark were called inactive.
# Test system: Vero E6 infected with SARS-CoV-2
# Experiment: inhibition of SARS-CoV-2 cytopathic effect; higher = more antiviral protection, active = above 15
# Conditions: 48 h
Structure (SMILES),inhibition of SARS-CoV-2 cytopathic effect (1 nM) [%],inhibition of SARS-CoV-2 cytopathic effect (8.33 nM) [%],inhibition of SARS-CoV-2 cytopathic effect (100 nM) [%],inhibition of SARS-CoV-2 cytopathic effect (833.33 nM) [%],inhibition of SARS-CoV-2 cytopathic effect (10000 nM)
NS(=O)(=O)Cc1noc2ccccc12 [zonisamide],-1.19,-3.86,-0.76,0.73,-2.23%
COC(=O)C(c1ccccc1)C1CCCCN1 (stereo not given),-1.97,-1.71,-1.37,-1.52,-0.37%
CCc1cc(-c2[nH]nc(C)c2-c2ccc3c(c2)OCCO3)c(O)cc1O,-2.8,-1.99,-0.23,-1.82,-2.59%
O=C(Nc1ccccc1)N1CCN(c2nc(-c3ccccc3)ns2)CC1,1.74,1.97,2.17,0.01,-2.23%
Cc1cc(OCC(=O)O)cc(C)c1Cc1ccc(O)c(C(C)C)c1 [sobetirome],1.8,-0.19,-3.41,-2.42,-2.77%
COc1cccc(N2CCN(C3=Nc4c(F)cccc4[C@H](CC(=O)O)N3c3cc(C(F)(F)F)ccc3OC)CC2)c1 [letermovir],-1.18,0.62,0.16,0.96,1.82%
CCOc1cc(C=O)ccc1O [ethyl-vanillin],-2.26,2.03,-1.95,-0.96,-1.21%
CC(C)(C)CCN1C[C@@H]2[C@@H](CNC(=O)c3cc(Cl)cc(Cl)c3)[C@@H]2C1,2.47,2.05,1.76,2.2,-10.4%
Cc1ccc(C(=O)c2ccc(CC(=O)O)n2C)cc1 [tolmetin],-2.48,-1.62,-1.05,-0.39,0.75%
NCCCC[C@H](NC(=O)[C@@H](Cc1cc(Br)c(O)c(Br)c1)NC(=O)N1CCC(N2Cc3ccccc3NC2=O)CC1)C(=O)N1CCN(c2ccncc2)CC1,0.88,0.87,2.08,-1.34,0.72%
Cn1c(=O)c2c(ncn2C)n(C)c1=O [caffeine],-0.58,1.54,-0.63,2.87,3.35%
C(#CCN1CCCC1)CN1CCCC1 [tremorine],8.56,4.46,-2.04,-3.53,-1.73%
CCC1(C)CC(=O)NC1=O (stereo not given) [ethosuximide],-0.56,1.45,1.18,1.39,-4.8%
COc1ccc(NS(=O)(=O)c2ccc(I)cc2)cc1N1CCN(C)CC1,0.59,-5.4,0.99,0.95,-1.3%
CCCCCCNC(=O)n1cc(F)c(=O)[nH]c1=O [carmofur],2.01,4.18,2.63,2.67,4.01%
COc1ccc([C@]2(C#N)CC[C@@H](C(=O)O)CC2)cc1OC1CCCC1 [cilomilast],-1.82,-3.26,-2.36,-1.23,-0.83%
CN(C)[C@@H]1C(O)=C(C(N)=O)C(=O)[C@@]2(O)C(O)=C3C(=O)c4c(O)cccc4[C@@](C)(O)[C@H]3C[C@@H]12 [tetracycline],1.65,1.27,-0.37,-0.82,1.35%
N#Cc1cn([C@@H]2O[C@H](CO)[C@@H](O)[C@H]2O)c2ncnc(N)c12 [toyocamycin],0.31,2.87,4.68,-0.02,-0.24%
O=C(CCCl)NCc1ccccc1 [beclamide],-5.2,-1.11,0.49,0.86,-1.73%
CC1(C)S[C@@H]2[C@H](NC(=O)[C@H](NC(=O)N3CCN(S(C)(=O)=O)C3=O)c3ccccc3)C(=O)N2[C@H]1C(=O)O [mezlocillin],-0.34,0.68,-1.11,-0.82,0.79%

Structure (SMILES),inhibition of SARS-CoV-2 cytopathic effect (1 nM) [%],inhibition of SARS-CoV-2 cytopathic effect (8.33 nM) [%],inhibition of SARS-CoV-2 cytopathic effect (100 nM) [%],inhibition of SARS-CoV-2 cytopathic effect (833.33 nM) [%],inhibition of SARS-CoV-2 cytopathic effect (10000 nM)
CCN1CCN(c2ccc(Nc3cc(N(C)C(=O)Nc4c(Cl)c(OC)cc(OC)c4Cl)ncn3)cc2)CC1,-2.08,-5.16,0.14,-2.75,23.9% (active)
CC(C)[C@H](C(=O)Nc1ccc(C(=O)NO)cc1)c1ccccc1,3.84,0.31,-0.75,1.02,0.89%
O=C1CCCCCCCCCCCCCCO1 [oxacyclohexadecan-2-one],-0.21,0.27,0.06,1.81,-1.21%
CCCCCCCCCCCCCCCCCCCCCCCCCCCCO [1-octacosanol],1.47,3.47,4.36,-0.37,1.08%
Cc1ccccc1C(=O)Nc1ccc(C(=O)N2CCCC(N(C)C)c3ccccc32)cc1 (stereo not given) [mozavaptan],0.68,1.45,3.31,-0.56,-5.53%
NC(=O)C1=CN([C@@H]2O[C@H](COP(=O)(O)OP(=O)(O)OC[C@H]3O[C@@H](n4cnc5c(N)ncnc54)[C@H](O)[C@@H]3O)[C@@H](O)[C@H]2O)C=CC1 [coenzyme-I],-3.2,-4.29,1.16,1.03,1.66%
N#CC(c1ccc(Cl)cc1)c1c(Cl)cc(-n2ncc(=O)[nH]c2=O)cc1Cl (stereo not given) [diclazuril],-4.3,-0.75,0.27,1.84,0.73%
CN1CCCC(n2nc(Cc3ccc(Cl)cc3)c3ccccc3c2=O)CC1 (stereo not given) [azelastine],-1.24,-0.03,-3.43,-2.95,-3.03%
CCCCCCCCCCCC[N+](C)(C)CCOc1ccccc1 [domiphen],-2.49,-1.64,0.17,0.26,-8.43%
C[C@]12CC[C@H](O)CC1=CC[C@@H]1[C@@H]2CC[C@]2(C)C(n3cnc4ccccc43)=CC[C@@H]12 [galeterone],-0.79,0.99,0.05,-5.02,-6.94%
N#Cc1ccncn1 [4-pyrimidinecarbonitrile],3.43,1.7,4.16,0.49,-3.8%
O=C(O)c1ccc2c(c1)C(=O)N(c1cccc(Oc3ccc([N+](=O)[O-])cc3)c1)C2=O,1.34,0.95,0.59,1.36,-0.65%
NS(=O)(=O)c1cc(C(=O)O)cc(N2CCCC2)c1Oc1ccccc1 [piretanide],3.5,5.18,2.39,-2.57,1%
"Clc1cccc(/C=N/N=C/c2cccc(Cl)c2)c1 [3,3'-dichlorobenzaldazine]",2.78,1.74,1.33,1.92,1.46%
C=CC(=O)N1CCC(Oc2cc3c(Nc4ccc(Cl)c(Cl)c4F)ncnc3cc2OC)CC1 [poziotinib],-7.08,-14.9,-15.1,-17.3,-15.7%
CN1C(=O)CN=C(c2ccccc2)c2cc(Cl)ccc21 [diazepam],-0.19,0.35,1.99,0.56,0.22%
CN[C@@H](C)CCC=C(C)C [isometheptene-mucate],-0.09,2.18,0.64,-1.17,-0.16%
Fc1ccc(CN2CCC(Nc3ccc(C(F)(F)F)nn3)CC2)cc1F,0.35,2.13,2.17,1.38,-6.9%
NCC(CC(=O)O)c1ccccc1 (stereo not given) [fenigam],-0.57,0.98,0.48,-0.72,1.87%
O=P(O)(O)C(O)(Cn1ccnc1)P(=O)(O)O [zoledronic-acid],-0.24,2.18,1.88,0.51,-0.12%
